Consider ten compounds from PubChem BioAssay.

Values without a mark were called inactive.

For the assay, the system named is XIP peptide (Xip251-270) binding. The assay can be described thus: XIP fragment 251-270 binding compounds – biochemical, small-molecule microarray, fluorescence 635/667 nm, 0.1 µg/mL protein, primary screen (AID 1182). As to conditions: fluorescent protein binding, 635 nm, higher = more signal, called active from +8 up or from −8 down.
Regarding `COC(=O)CC=C[C@@H](C)[C@@H](C=NO[C@H](C)c1cn([C@H](CO)Cc2ccccc2)nn1)NS(=O)(=O)c1ccc(C)cc1`, the composite z-score was -0.418.

As for `CC(C)CCN1CCc2nc(COc3ccccc3)c3c(c2C1)CO[C@@H](C)C3`, the composite z-score is 0.0821.

For `COC(=O)CC=C[C@@H](C)[C@@H](C=NOC[C@H]1O[C@H](c2ccccc2)C=C[C@@H]1Oc1ccc(OC)cc1)OC`, the composite z-score was 0.0079.

Turning to `C#CCCCON=C1[C@H]2CCn3c(=O)n(-c4ccccc4)c(=O)n3[C@H]2[C@H](O)[C@@H]2O[C@H]12`, the composite z-score is 0.245.

Consider `C#CCCCON=C1C[C@@H](O)[C@@H](O)[C@@H]2[C@@H]3C(=O)N(C(C)(C)C)C(=O)[C@@H]3CC[C@H]12`, for which the composite z-score was -0.217.

Take `O=C(NN=C1C[C@@H](O)[C@@H](O)[C@@H]2[C@@H]3C(=O)N(C[C@@H]4CCCO4)C(=O)[C@@H]3CC[C@H]12)OCc1ccccc1`: the composite z-score is -0.526.

For the compound `COC(=O)CC=C[C@@H](C)[C@@H](C=NOC[C@@H](O)[C@H]1O[C@@H]2OC(C)(C)O[C@@H]2[C@H]1O)NS(=O)(=O)c1ccc(C)cc1`, the composite z-score is 0.0133.

For the compound `O=c1n(-c2ccccc2)c(=O)n2n1CC[C@@H]1C(=NOCc3ccccc3)[C@H]3O[C@H]3[C@@H](O)[C@@H]12`, the composite z-score was -0.368.

For `CC(CCN1CCCCc2nc(C)c(C)cc21)=NOC[C@@H](O)COCc1ccco1`, the composite z-score was 2.22.

As to `CCOC(=O)[C@H](Cc1ccccc1)NC(=O)CCC1CC(OC(=O)NCCc2ccc(F)cc2)CC2(CCCC(COC(=O)NCCOC)O2)O1` (stereo not given in full), the composite z-score was 1.99.
